Reference: PubChem BioAssay

assay: growth inhibition of CRL1545 osteosarcoma cells, cell-based, cisplatin and BGB IC20 combos (AID 1671464); conditions: single agent, at 5 µM, stronger effect = higher value;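 further: cells exposed to compound for 96 hours before readout; 0% = vehicle DMSO and 100% = high DMSO killing control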

Question: For O=c1[nH]cnc2c1ncn2C1CCC(CO)O1 (stereo not drawn), which inhibition is on record?
Answer: -4.43%

Question: For Cc1cn(C2C=CC(CO)O2)c(=O)[nH]c1=O (stereo not drawn), which inhibition is on record?
Answer: -21.8%

Question: For Nc1ccn(C2CCC(CO)O2)c(=O)n1 (stereo not drawn), which inhibition is on record?
Answer: 11.1%
